Among the data in PMC11006913 are binding signal values, retold here.

Where a chain is given by its changes, count along the chain named.

Experiment in all cases: PBM; 200 nM protein, PBS
Common to all, as to conditions: dsDNA, one strand shown

One assay addresses T1, NKX2-6 (Homo sapiens, UniProt A6NCS4 118-204).
T1 sequence: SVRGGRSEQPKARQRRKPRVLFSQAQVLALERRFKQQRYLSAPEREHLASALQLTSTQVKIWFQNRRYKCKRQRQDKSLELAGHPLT

The target in assay [1] is PROP1 (Homo sapiens, UniProt O75360 56-141, R99H).
The target in assay [2] is PROP1 (Homo sapiens, UniProt O75360 56-141, F88S).
Chain of PROP1 (Homo sapiens, UniProt O75360 56-141, F88S) (O75360 56-141 F88S): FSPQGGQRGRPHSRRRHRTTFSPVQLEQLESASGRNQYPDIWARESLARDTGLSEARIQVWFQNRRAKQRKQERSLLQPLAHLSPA
Assay [3] addresses T2, SIX6 (Homo sapiens, UniProt O95475 114-200, L167I).
T2 sequence: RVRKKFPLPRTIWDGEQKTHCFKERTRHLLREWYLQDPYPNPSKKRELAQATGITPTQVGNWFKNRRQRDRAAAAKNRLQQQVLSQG

Assay [4] has as its target T3, SIX6 (Homo sapiens, UniProt O95475 114-200, L143V).
T3 sequence: T2 sequence with L30V, I54L

Assay [5] concerns the target T4, SIX6 (Homo sapiens, UniProt O95475 114-200, H141N).
T4 sequence: T2 sequence with H28N, I54L

The target of assay [6] is T5, SIX6 (Homo sapiens, UniProt O95475 114-200, T165P).
T5 sequence: T2 sequence with T52P, I54L

Assay [7] has as its target T6, SIX6 (Homo sapiens, UniProt O95475 114-200, L167M).
T6 sequence: T2 sequence with I54M

Assay [8] addresses T7, SIX6 (Homo sapiens, UniProt O95475 114-200, L143M).
T7 sequence: T2 sequence with L30M, I54L

In assay [9] the target is T8, SIX6 (Homo sapiens, UniProt O95475 114-200, L143I).
T8 sequence: T2 sequence with L30I, I54L

Assay [10] addresses T9, SIX6 (Homo sapiens, UniProt O95475 114-200, T165G).
T9 sequence: T2 sequence with T52G, I54L

Assay [11] deals with T10, SIX6 (Homo sapiens, UniProt O95475 114-200, T139Q).
T10 sequence: T2 sequence with T26Q, I54L

Assay [12] deals with T11, SIX6 (Homo sapiens, UniProt O95475 114-200, T165A).
T11 sequence: T2 sequence with T52A, I54L

In assay [13] the target is T12, SIX6 (Homo sapiens, UniProt O95475 114-200, L167V).
T12 sequence: T2 sequence with I54V

For assay [14], the target named is T13, SIX6 (Homo sapiens, UniProt O95475 114-200).
T13 sequence: T2 sequence with I54L

Assay [15] has as its target T14, SIX6 (Homo sapiens, UniProt O95475 114-200, T165I).
T14 sequence: T2 sequence with T52I, I54L

The next assay deals with PRRX1 (Homo sapiens, UniProt P54821 80-166, F113S).
Chain of PRRX1 (P54821 80-166 F113S): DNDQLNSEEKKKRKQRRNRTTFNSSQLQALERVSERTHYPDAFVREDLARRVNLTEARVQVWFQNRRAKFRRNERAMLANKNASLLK
In assay [16] the target is MSX2 (Homo sapiens, UniProt P35548 130-214, R199I).
Chain of MSX2 (Homo sapiens, UniProt P35548 130-214, R199I) (P35548 130-214 R199I): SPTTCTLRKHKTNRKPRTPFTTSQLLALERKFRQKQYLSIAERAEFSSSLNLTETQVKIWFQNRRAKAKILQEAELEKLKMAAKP
Assay [17] concerns the target MSX2 (Homo sapiens, UniProt P35548 130-214).
Assay [18] deals with MSX2 (Homo sapiens, UniProt P35548 130-214, F161Y).
Chain of MSX2 (Homo sapiens, UniProt P35548 130-214, F161Y) (P35548 130-214 F161Y): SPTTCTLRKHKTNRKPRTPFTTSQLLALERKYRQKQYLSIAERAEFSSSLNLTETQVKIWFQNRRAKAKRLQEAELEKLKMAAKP

Chain of MSX2 (Homo sapiens, UniProt P35548 130-214) (P35548 130-214): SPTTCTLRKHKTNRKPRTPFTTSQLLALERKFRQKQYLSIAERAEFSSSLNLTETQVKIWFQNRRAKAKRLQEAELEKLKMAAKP
Chain of PROP1 (Homo sapiens, UniProt O75360 56-141, R99H) (O75360 56-141 R99H): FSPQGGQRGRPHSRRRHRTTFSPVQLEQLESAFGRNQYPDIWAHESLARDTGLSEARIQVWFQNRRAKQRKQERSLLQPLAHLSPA

With AGCCTGGG, the binding signal with NKX2-6 was 8.48 upbm affinity estimate (log intensity, higher = more binding, comparable within an allelic series).
For the sequence CTCATTAA, the binding signal was 10.6 upbm affinity estimate (log intensity, higher = more binding, comparable within an allelic series) with PROP1 [1] and 7.48 upbm affinity estimate (log intensity, higher = more binding, comparable within an allelic series) in the assay with PROP1 [2].
Regarding CGTCCCGC, the binding signal with SIX6 [3] was 8.81 upbm affinity estimate (log intensity, higher = more binding, comparable within an allelic series); with SIX6 [4], 8.68 upbm affinity estimate (log intensity, higher = more binding, comparable within an allelic series); with SIX6 [5], 8.86 upbm affinity estimate (log intensity, higher = more binding, comparable within an allelic series); with SIX6 [6], 8.88 upbm affinity estimate (log intensity, higher = more binding, comparable within an allelic series); with SIX6 [7], 8.79 upbm affinity estimate (log intensity, higher = more binding, comparable within an allelic series); with SIX6 [8] it was 8.75 upbm affinity estimate (log intensity, higher = more binding, comparable within an allelic series). Besides, the binding signal was 8.79 upbm affinity estimate (log intensity, higher = more binding, comparable within an allelic series) with SIX6 [9]; 8.8 upbm affinity estimate (log intensity, higher = more binding, comparable within an allelic series) in the assay with SIX6 [10]; 8.84 upbm affinity estimate (log intensity, higher = more binding, comparable within an allelic series) with SIX6 [11]; 8.8 upbm affinity estimate (log intensity, higher = more binding, comparable within an allelic series) in the assay with SIX6 [12]; 8.87 upbm affinity estimate (log intensity, higher = more binding, comparable within an allelic series) in the assay with SIX6 [13]; 8.76 upbm affinity estimate (log intensity, higher = more binding, comparable within an allelic series) with SIX6 [14]. Further, the binding signal in the assay with PROP1 [1] is 6.65 upbm affinity estimate (log intensity, higher = more binding, comparable within an allelic series); with SIX6 [15] it was 8.78 upbm affinity estimate (log intensity, higher = more binding, comparable within an allelic series); in the assay with PROP1 [2], 6.67 upbm affinity estimate (log intensity, higher = more binding, comparable within an allelic series).
Regarding GACTCGGC, in the assay with NKX2-6, the binding signal was 9.17 upbm affinity estimate (log intensity, higher = more binding, comparable within an allelic series).
On to TAAATTAA, for which the binding signal with PRRX1 is 11.2 upbm affinity estimate (log intensity, higher = more binding, comparable within an allelic series); with PROP1 [1], 11 upbm affinity estimate (log intensity, higher = more binding, comparable within an allelic series); with PROP1 [2] it was 7.74 upbm affinity estimate (log intensity, higher = more binding, comparable within an allelic series).
Take GCCGCTCC: the binding signal with SIX6 [3] is 9.16 upbm affinity estimate (log intensity, higher = more binding, comparable within an allelic series); with SIX6 [4], 8.94 upbm affinity estimate (log intensity, higher = more binding, comparable within an allelic series); with SIX6 [5], 9.15 upbm affinity estimate (log intensity, higher = more binding, comparable within an allelic series); in the assay with SIX6 [6], 8.87 upbm affinity estimate (log intensity, higher = more binding, comparable within an allelic series); in the assay with SIX6 [7], 9.07 upbm affinity estimate (log intensity, higher = more binding, comparable within an allelic series); with SIX6 [8] it was 9.12 upbm affinity estimate (log intensity, higher = more binding, comparable within an allelic series). In addition, the binding signal with SIX6 [9] is 8.99 upbm affinity estimate (log intensity, higher = more binding, comparable within an allelic series); in the assay with SIX6 [10], 9.14 upbm affinity estimate (log intensity, higher = more binding, comparable within an allelic series); in the assay with SIX6 [11] it was 9.17 upbm affinity estimate (log intensity, higher = more binding, comparable within an allelic series); with SIX6 [12], 9.12 upbm affinity estimate (log intensity, higher = more binding, comparable within an allelic series); with SIX6 [13], 9.06 upbm affinity estimate (log intensity, higher = more binding, comparable within an allelic series); in the assay with SIX6 [14] it was 9.12 upbm affinity estimate (log intensity, higher = more binding, comparable within an allelic series). The binding signal in the assay with SIX6 [15] is 9.09 upbm affinity estimate (log intensity, higher = more binding, comparable within an allelic series).
In the case of GCCGCCGC, the binding signal with MSX2 [16] was 9.4 upbm affinity estimate (log intensity, higher = more binding, comparable within an allelic series); in the assay with MSX2 [17] it was 9.37 upbm affinity estimate (log intensity, higher = more binding, comparable within an allelic series); with MSX2 [18] it was 9.42 upbm affinity estimate (log intensity, higher = more binding, comparable within an allelic series).
Turning to CCCCCTCG, the binding signal in the assay with MSX2 [16] is 9.51 upbm affinity estimate (log intensity, higher = more binding, comparable within an allelic series); with MSX2 [17] it was 9.66 upbm affinity estimate (log intensity, higher = more binding, comparable within an allelic series); with MSX2 [18], 9.64 upbm affinity estimate (log intensity, higher = more binding, comparable within an allelic series).
Take CTAATGAC: in the assay with NKX2-6, the binding signal was 11.7 upbm affinity estimate (log intensity, higher = more binding, comparable within an allelic series).
With GGCCCCCC, the binding signal with SIX6 [3] is 8.65 upbm affinity estimate (log intensity, higher = more binding, comparable within an allelic series); in the assay with SIX6 [4], 8.57 upbm affinity estimate (log intensity, higher = more binding, comparable within an allelic series); in the assay with SIX6 [5] it was 8.65 upbm affinity estimate (log intensity, higher = more binding, comparable within an allelic series); with SIX6 [6], 8.56 upbm affinity estimate (log intensity, higher = more binding, comparable within an allelic series); with SIX6 [7], 8.73 upbm affinity estimate (log intensity, higher = more binding, comparable within an allelic series); in the assay with SIX6 [8], 8.77 upbm affinity estimate (log intensity, higher = more binding, comparable within an allelic series). In addition, the binding signal with SIX6 [9] is 8.57 upbm affinity estimate (log intensity, higher = more binding, comparable within an allelic series); in the assay with SIX6 [10], 8.61 upbm affinity estimate (log intensity, higher = more binding, comparable within an allelic series); in the assay with SIX6 [11] it was 8.85 upbm affinity estimate (log intensity, higher = more binding, comparable within an allelic series); with SIX6 [12], 8.73 upbm affinity estimate (log intensity, higher = more binding, comparable within an allelic series); in the assay with SIX6 [13], 8.56 upbm affinity estimate (log intensity, higher = more binding, comparable within an allelic series); in the assay with SIX6 [14], 8.69 upbm affinity estimate (log intensity, higher = more binding, comparable within an allelic series). In addition, in the assay with SIX6 [15], the binding signal is 8.78 upbm affinity estimate (log intensity, higher = more binding, comparable within an allelic series).
For GGAGCTCC, the binding signal is 9.52 upbm affinity estimate (log intensity, higher = more binding, comparable within an allelic series) with MSX2 [16]; 9.28 upbm affinity estimate (log intensity, higher = more binding, comparable within an allelic series) with MSX2 [17]; 9.3 upbm affinity estimate (log intensity, higher = more binding, comparable within an allelic series) in the assay with MSX2 [18].
For the sequence CCTCATTA, in the assay with PRRX1, the binding signal was 10.7 upbm affinity estimate (log intensity, higher = more binding, comparable within an allelic series).
For the sequence GGTCATTA, the binding signal is 11.6 upbm affinity estimate (log intensity, higher = more binding, comparable within an allelic series) with MSX2 [16]; 12.7 upbm affinity estimate (log intensity, higher = more binding, comparable within an allelic series) with MSX2 [17]; 12.5 upbm affinity estimate (log intensity, higher = more binding, comparable within an allelic series) with MSX2 [18].
In the case of AGTCATTA, the binding signal in the assay with PRRX1 was 10.4 upbm affinity estimate (log intensity, higher = more binding, comparable within an allelic series).
With ACTAATGG, the binding signal with PROP1 [1] was 9.39 upbm affinity estimate (log intensity, higher = more binding, comparable within an allelic series); in the assay with PROP1 [2], 7.3 upbm affinity estimate (log intensity, higher = more binding, comparable within an allelic series).
In the case of GCGCAGCC, the binding signal in the assay with SIX6 [3] was 8.75 upbm affinity estimate (log intensity, higher = more binding, comparable within an allelic series); with SIX6 [4], 8.82 upbm affinity estimate (log intensity, higher = more binding, comparable within an allelic series); with SIX6 [5], 8.75 upbm affinity estimate (log intensity, higher = more binding, comparable within an allelic series); in the assay with SIX6 [6], 8.87 upbm affinity estimate (log intensity, higher = more binding, comparable within an allelic series); with SIX6 [7] it was 8.77 upbm affinity estimate (log intensity, higher = more binding, comparable within an allelic series); in the assay with SIX6 [8], 8.72 upbm affinity estimate (log intensity, higher = more binding, comparable within an allelic series). Moreover, the binding signal in the assay with SIX6 [9] is 8.74 upbm affinity estimate (log intensity, higher = more binding, comparable within an allelic series); with SIX6 [10] it was 8.7 upbm affinity estimate (log intensity, higher = more binding, comparable within an allelic series); with SIX6 [11], 8.82 upbm affinity estimate (log intensity, higher = more binding, comparable within an allelic series); with SIX6 [12] it was 8.78 upbm affinity estimate (log intensity, higher = more binding, comparable within an allelic series); in the assay with SIX6 [13], 8.72 upbm affinity estimate (log intensity, higher = more binding, comparable within an allelic series); with SIX6 [14], 8.73 upbm affinity estimate (log intensity, higher = more binding, comparable within an allelic series). Besides, the binding signal with SIX6 [15] was 8.7 upbm affinity estimate (log intensity, higher = more binding, comparable within an allelic series).
Regarding ATTATTAA, the binding signal with PRRX1 was 11 upbm affinity estimate (log intensity, higher = more binding, comparable within an allelic series).
